G9a block = inhibitors of human histone lysine methyltransferase G9a. Q96KQ7. G9a H3K9 monomethylation, AlphaScreen, 2 h. Potency, µM (top dose mostly 102 µM), without a hit: at the top dose activity, negative = inhibition, hits mostly inhibitors. 350,000 tested, 8.8% active; note: % is set by controls: 0 for no effect and ±100 for the full control effect; nearly all actives have a fitted effect of over 75% in size
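Chemiluminescent proximity detection of H3K9 monomethylation, read after 10 min bead incubation in the dark. Reaction: 20 nM G9a, 500 nM biotin-H3K9 peptide, 20 uM SAM cofactor, 2 h, room temperature, following 15 min enzyme-compound preincubation.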
Sfp PPTase inh = blocks B. subtilis Sfp PPTase activity. Q9F4F7. Biochemical Sfp PPTase activity, qHTS. Potency, µM, without a hit: largest response in the series, negative = inhibition, actives largely listed as inhibitors. 310,000 tested, 3.5% active;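 note: the enzyme is Sfp with the accession as filed and its product quenches rhodamine fluorescence; 0% = enzyme reaction without inhibitor and -100% = no enzyme wells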
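With Hepes-Na pH 7.6 buffer containing 10 mM MgCl2, Sfp (15 nM) modified BHQ-2-YbbR (12.5 uM) using rhodamine-CoA (5 uM). Two reads 30 minutes apart at 525/598 nm yielded each well's rate.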
L3MBTL1 block = blocks human L3MBTL1; Q9Y468; AlphaScreen L3MBTL1–H3K9me1 peptide binding; Potency, µM (doses to about 57.1 µM), without a hit: top-dose activity, negative = inhibition, most hits filed as inhibitors; 230,000 tested, 0.66% active; note: % is set by controls: 0 for no effect and ±100 for the full control effect; nearly all actives have a fitted effect of over 60% in size
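L3MBTL1 (50 nM) pre-complexed 30 min with biotinylated H3(1-15)K9me1 peptide (75 nM), then compounds added for 30 min at room temperature; AlphaScreen streptavidin donor/nickel chelate acceptor beads (10 ug/mL final) read after 30 min dark incubation.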
HP1b chromo inh = inhibitors of HP1-beta chromodomain binding to methylated histone tails. AlphaScreen HP1-beta / biotin-H3K9me3 peptide binding. Potency, µM (highest dose often 114 µM), inactives show at the highest dose activity change, negative = inhibition, hits mostly inhibitors. P83916. 390,000 tested, 0.56% active; note: nearly all actives have a fitted effect of over 70% in size
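Compound inhibition of the preformed complex between 50 nM HP1-beta and 50 nM biotinylated H3K9me3 peptide was read by AlphaScreen. Buffer was PBS pH 7.4 with 0.01% Tween-20. Incubations ran 30 min at room temperature, with 10 ug/mL donor/acceptor beads.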
BAZ2B block = BAZ2B (human) inhibition | AlphaScreen BAZ2B-H3K14Ac peptide displacement | Potency, µM (series often up to 114 µM), inactives show at the highest dose activity change, negative = inhibition, hits mostly inhibitors | AID 504333 | 360,000 tested, 4.4% active | Q9UIF8; note: % is set by controls: 0 for no effect and ±100 for the full control effect; nearly all actives have a fitted effect of over 60% in size
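AlphaScreen luminescence quantifies BAZ2B engagement of H3K14Ac peptide; the protein and biotinylated peptide are both at 50 nM final, buffer PBS pH 7.4 with 0.01% Tween-20, all steps at room temperature.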
JMJD2A Tudor = JMJD2A Tudor domain (human) inhibition; O75164; AlphaScreen JMJD2A-Tudor / H3K4me3 peptide binding; Potency, µM (top dose mostly 114 µM), inactives show top-dose activity change, negative = inhibition, usual class: inhibitors; 390,000 tested, 4.4% active; note: % is set by controls: 0 for no effect and ±100 for the full control effect; nearly all actives have a fitted effect of over 50% in size
Target sequence (O75164 whole entry, looked up, the tested form may be a part): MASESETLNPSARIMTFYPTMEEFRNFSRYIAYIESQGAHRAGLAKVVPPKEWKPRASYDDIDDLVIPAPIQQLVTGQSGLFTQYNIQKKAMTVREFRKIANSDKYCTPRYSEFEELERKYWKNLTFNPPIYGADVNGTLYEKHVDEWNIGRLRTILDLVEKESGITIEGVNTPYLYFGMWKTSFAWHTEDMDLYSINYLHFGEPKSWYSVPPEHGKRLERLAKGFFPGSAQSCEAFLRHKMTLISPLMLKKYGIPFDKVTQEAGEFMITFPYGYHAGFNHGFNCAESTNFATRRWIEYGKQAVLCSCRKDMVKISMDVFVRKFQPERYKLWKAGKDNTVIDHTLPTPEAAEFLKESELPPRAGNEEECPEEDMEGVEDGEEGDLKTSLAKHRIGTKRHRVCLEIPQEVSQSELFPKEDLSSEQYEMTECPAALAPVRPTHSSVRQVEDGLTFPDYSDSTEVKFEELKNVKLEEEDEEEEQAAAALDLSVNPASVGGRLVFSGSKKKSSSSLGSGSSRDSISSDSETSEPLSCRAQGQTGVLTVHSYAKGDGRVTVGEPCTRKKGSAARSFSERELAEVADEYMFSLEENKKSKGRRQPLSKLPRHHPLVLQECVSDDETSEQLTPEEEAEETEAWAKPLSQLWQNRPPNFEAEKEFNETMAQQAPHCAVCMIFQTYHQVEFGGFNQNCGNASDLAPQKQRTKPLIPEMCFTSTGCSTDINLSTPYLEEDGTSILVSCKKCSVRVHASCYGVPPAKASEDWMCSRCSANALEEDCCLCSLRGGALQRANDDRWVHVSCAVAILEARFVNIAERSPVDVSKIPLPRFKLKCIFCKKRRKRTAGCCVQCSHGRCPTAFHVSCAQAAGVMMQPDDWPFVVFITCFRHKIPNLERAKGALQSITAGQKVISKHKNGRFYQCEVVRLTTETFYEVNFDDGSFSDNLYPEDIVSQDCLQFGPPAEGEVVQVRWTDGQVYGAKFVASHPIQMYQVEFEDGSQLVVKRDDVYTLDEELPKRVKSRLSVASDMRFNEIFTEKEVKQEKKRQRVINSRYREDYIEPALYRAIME
Numbers without * were called inactive; ! = repeats disagree; [ ] = dose if it differs, or a comment. In the library only some 12% were active in any assay of this set; here they are far more common. Calls come from the whole dose curve; as a rule, active = well fitted curve in the direction sought with a large enough effect; inconclusive = small, poorly fitted or top-dose-only effect, or another doubt; inactive = no such curve, though single readings can be large; an effect the other way counts as inactive or inconclusive. Potency is the fitted concentration of half-maximal effect.

CCOc1ccc(-c2c(=O)n(O)c3ccccc3[n+]2[O-])cc1 was read as G9a block 10%[2.33 µM], Sfp PPTase inh -22%, HP1b chromo inh 4%, BAZ2B block 56µM* and JMJD2A Tudor 79µM*.
COc1ccc(CCNCC(O)COc2ccc(OC)cc2C(C)(C)C)cc1 (stereo unspecified) was read as G9a block 45µM*, Sfp PPTase inh inconclusive, HP1b chromo inh inconclusive, BAZ2B block 71µM* and JMJD2A Tudor 3.5µM*.
`Cc1cccc(N2CCN(c3ccc4cc(S(=O)(=O)N5CCCCC5)ccc4n3)CC2C)c1` (stereo unspecified) gave G9a block 25µM*, Sfp PPTase inh 4%, HP1b chromo inh 41%, BAZ2B block -18%[57.1 µM] and JMJD2A Tudor inconclusive.
Screening CC(C)Cn1c(SCc2nc3ccccc3c(=O)[nH]2)nc2ccccc2c1=O returned G9a block 2%, Sfp PPTase inh 2%, L3MBTL1 block 9%, HP1b chromo inh 17%, BAZ2B block 89µM* and JMJD2A Tudor -8%.
Screening OCCOc1ccc(CN2CCN(CCCc3ccccc3)C(CCO)C2)cc1 (stereo unspecified) returned Sfp PPTase inh 3%, L3MBTL1 block 12%, HP1b chromo inh 34%, BAZ2B block -4% and JMJD2A Tudor -15%.
Nc1nnc(-c2ccco2)s1 was read as G9a block 2%[2.33 µM], Sfp PPTase inh 5µM*, HP1b chromo inh 38%, BAZ2B block 17% and JMJD2A Tudor -4%.
Cc1ccc(C2=Nn3c(COc4ccc(Cl)cc4)nnc3SC2CC(=O)O)cc1 (stereo unspecified) was read as G9a block 40µM*, Sfp PPTase inh -9%, HP1b chromo inh 4%, BAZ2B block inconclusive and JMJD2A Tudor -8%.
CCC(=O)N(Cc1cc(=O)[nH]c2ccccc12)c1ccccc1C was read as G9a block 45µM*, Sfp PPTase inh -4%, L3MBTL1 block -4%, HP1b chromo inh inconclusive, BAZ2B block -11% and JMJD2A Tudor -24%.
Screening CC1=Nc2cccc3cccc(c23)N1 returned G9a block 25µM*, Sfp PPTase inh inconclusive, L3MBTL1 block -15%, HP1b chromo inh inconclusive, BAZ2B block -5% and JMJD2A Tudor inconclusive.
`O=C(CN1CCN(c2ncc(C(F)(F)F)cc2Cl)CC1)N1CCN(c2ncc(C(F)(F)F)cc2Cl)CC1` gave G9a block 50µM*, Sfp PPTase inh 13%, HP1b chromo inh 18%, BAZ2B block 3% and JMJD2A Tudor -14%.
For Cc1cccc(CN2CCc3c([nH]c4ccccc34)C2C(C)(C)C)n1 (stereo unspecified) the results were Sfp PPTase inh -11%, L3MBTL1 block 8%, HP1b chromo inh -3%, BAZ2B block inconclusive and JMJD2A Tudor inconclusive.
Screening S=c1nc(C23CC4CC(CC(C4)C2)C3)[nH][nH]1 returned G9a block -127%[59 µM], Sfp PPTase inh 56µM*, L3MBTL1 block 4%, HP1b chromo inh -31%, BAZ2B block -6% and JMJD2A Tudor 3.5µM*.
`COc1ccc(S(=O)(=O)Nc2ccc3cn[nH]c3c2)cc1C` gave G9a block -1%, Sfp PPTase inh -2%, HP1b chromo inh 15%, BAZ2B block -13% and JMJD2A Tudor -11%[11.4 µM].
CCn1cc(S(=O)(=O)c2cccc(Cl)c2)c(=O)c2cc(F)c(N3CCN(c4ccccc4)CC3)cc21 was read as G9a block 7%[59 µM], HP1b chromo inh 38%, BAZ2B block 0% and JMJD2A Tudor -3%.
Screening C=CCOC(=O)C(C(=O)CC)C(NC(=O)OC)c1ccc(F)cc1 (stereo unspecified) returned Sfp PPTase inh -2%.
For C[n+]1ccccc1/C=N/O the results were G9a block -33%[2.33 µM], Sfp PPTase inh 11%, L3MBTL1 block 4%, HP1b chromo inh 60%, BAZ2B block -14% and JMJD2A Tudor 35µM*!.
Screening O=C(OCc1ccco1)c1ccc2c(c1)N(Cc1ccc([N+](=O)[O-])cc1)C(=O)c1ccccc1S2 returned G9a block -34%[59 µM], HP1b chromo inh 6%[57 µM], BAZ2B block -28% and JMJD2A Tudor -27%.
For COc1ccc(C/C(O)=C(\C#N)c2nc3ccccc3s2)cc1 the results were G9a block -2%[12.7 µM], Sfp PPTase inh 24%, L3MBTL1 block -6%[11.4 µM], HP1b chromo inh -8%, BAZ2B block -11% and JMJD2A Tudor -33%.
CC1=C(C(=O)Nc2ccc(F)cc2F)C2(CCN(C(C)C)CC2)OC1=O was read as G9a block 6%[59 µM], HP1b chromo inh 16%, BAZ2B block -1% and JMJD2A Tudor 3%.
Screening COc1ccc(COc2ccsc2C(=O)Nc2ccc(Cl)c(Cl)c2)cc1 returned G9a block -7%, Sfp PPTase inh 56µM*, L3MBTL1 block 2%, HP1b chromo inh 18%, BAZ2B block -5% and JMJD2A Tudor -28%.
COc1cccc(/C=C/C(=O)NCc2ccc3c(c2)OCO3)c1 was read as G9a block 14%[59 µM], Sfp PPTase inh 1%, HP1b chromo inh 41%, BAZ2B block 12% and JMJD2A Tudor -4%.
Screening Cc1cc(NC(=O)CSc2nnc3c(C)cc4cc5c(cc4n23)OCO5)no1 returned G9a block 35µM*, Sfp PPTase inh 13%, L3MBTL1 block 9% and BAZ2B block -3%.
For CC(=O)c1coc2c1cc(O)c1ccccc12 the results were G9a block -21%, Sfp PPTase inh 5%, HP1b chromo inh 9%, BAZ2B block 8% and JMJD2A Tudor -12%.
Cc1ccc(-c2csc(N3CCC[C@@H]3C(=O)NCCn3c(C(F)(F)F)nc4ccccc43)n2)cc1 was read as G9a block inconclusive, Sfp PPTase inh -7%, L3MBTL1 block -6%, HP1b chromo inh -14%, BAZ2B block inconclusive and JMJD2A Tudor inconclusive.
`COc1cccc(C2SCC(=O)N2c2ccc(Cl)cc2)c1OC` (stereo unspecified) gave G9a block -5%[59 µM], Sfp PPTase inh -1%, L3MBTL1 block 1%, HP1b chromo inh 45%, BAZ2B block -7% and JMJD2A Tudor 5%.
O=C(COc1ccccc1)NC(=S)N1CCc2ccccc21 was read as G9a block 28µM*, Sfp PPTase inh 9%, L3MBTL1 block -1%, HP1b chromo inh -5%, BAZ2B block -35% and JMJD2A Tudor -25%.
Screening Cc1cc(Cl)ccc1OCC(O)CNCCc1ccc(S(N)(=O)=O)cc1 (stereo unspecified) returned G9a block 5%, Sfp PPTase inh 0%, HP1b chromo inh 24%, BAZ2B block 20% and JMJD2A Tudor -19%.
`O=C(c1cccc(S(=O)(=O)N2CCc3ccccc3C2)c1)N1CCN(c2ccccc2)CC1` gave G9a block -2%[59 µM], Sfp PPTase inh -11%, L3MBTL1 block -17%, HP1b chromo inh 17%, BAZ2B block -30% and JMJD2A Tudor -7%.
`O=C(Cn1nc(Cl)nc1Cl)Nc1ccccc1` gave G9a block 50µM*, Sfp PPTase inh 7%, L3MBTL1 block -1%, HP1b chromo inh 16%, BAZ2B block 1% and JMJD2A Tudor 0%.
`COc1ccc(N2CCN(C(=O)c3ccc(CNS(=O)(=O)c4cc(C)ccc4C)cc3)CC2)cc1` gave G9a block 32µM*, Sfp PPTase inh -2%, HP1b chromo inh -15%, BAZ2B block inconclusive and JMJD2A Tudor inconclusive.
